# KB-3-1 cytotox = kills parental KB-3-1 adenocarcinoma cells | KB-3-1 viability, CellTiter-Glo ATP luminescence, 72 h | Potency, µM (top dose mostly 46.1 µM), most hits filed as cytotoxic | hit rate 1.4% among 400,000; also: nearly all actives have a fitted effect of over 60% in size
#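 Multi-concentration cytotoxicity screen in KB-3-1 cells grown in DMEM lacking phenol red with 10% FBS. After 72 h at 37 °C with compound, ATP-dependent luminescence was recorded.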
# HT1080-NT tox = kills 2HG-producing HT-1080-NT fibrosarcoma cells. HT-1080-NT fibrosarcoma viability, CellTiter-Glo ATP luminescence, 48 h. Potency, µM (titrated, usually from 46.1 µM), without a hit: at the highest dose activity, negative = less viability, hits mostly cytotoxic. hit rate 1.6% among 360,000. AID 686970;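 also: NT is the 2HG producing partner of a matched IDH1 knockdown line; 0% = DMSO-treated cells and -100% = media-only wells without cells; nearly all actives have a fitted effect of over 55% in size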
#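 Viability of the 2HG-overproducing fibrosarcoma line after 48 hours of compound exposure at 37 degrees C was determined by luminescence with CellTiter-Glo, and concentration-effect curves were then fitted and categorized.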
# KB-V1 cytotox = KB-V1 MDR subline cytotoxicity; KB-V1 MDR cells viability, CellTiter-Glo, 72 h; Potency, µM (doses to about 46.1 µM), usual class: cytotoxic; hit rate 3.4% among 400,000; also: nearly all actives have a fitted effect of over 60% in size
#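 qHTS viability screen in drug-selected KB-V1 MDR cells: 72 h compound treatment at 37 degrees C, ATP luminescence end point.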
# HT1080 IDH1KD tx = toxicity to HT-1080 IDH1 knockdown cells (counter line). HT-1080 IDH1 knockdown viability, ATP luminescence, 48 h. hit rate 2% among 360,000. AID 686971. Potency, µM (titrated, usually from 46.1 µM), for inactives: at the highest dose activity, negative = toxicity, usual class: cytotoxic;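 also: 0% = DMSO wells and -100% = cell-free medium wells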
#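 IDH1KD HT-1080 cells, 750/well, RPMI + 5% FBS; compound pinned after 2 h settling; 48 h, 37 °C; CellTiter-Glo luminescence; % activity normalised to DMSO and no-cell wells; curves fitted, classed by r2 and efficacy.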
# Active calls of the source: *; i = inactive; ? = inconclusive; . = no result given. This is a sample that favours compounds with a hit; in the whole collection about 5.7% have one here. Calls follow the shape of the dose curve; as a rule, active = well fitted curve in the direction sought with a large enough effect; inconclusive = small, poorly fitted or top-dose-only effect, or another doubt; inactive = no such curve, though single readings can be large; an effect the other way counts as inactive or inconclusive. Unless noted, % is scaled to controls: 0 for no effect and ±100 for the full control effect; potency is read from the fitted curve at half-maximal effect.
SMILES,KB-3-1 cytotox,HT1080-NT tox,KB-V1 cytotox,HT1080 IDH1KD tx
COc1cc(OC)c(NC(=O)C(C)n2nc(-c3ccc(C)cc3)c3c(c2=O)CCCC3)cc1Cl (configuration not stated),i,.,?,.
Cc1ccc(C(OCC(O)CNC(CO)C(O)c2ccc([N+](=O)[O-])cc2)c2ccccc2)cc1 (configuration not stated),i,21µM*,16µM*,?
CC1CCN(CCCNC(=O)c2cc3c(s2)-c2ccccc2OC3)CC1,23µM*,23µM*,i,?
COc1ccc(-c2coc3cc4oc(=O)cc(-c5ccccc5)c4cc23)cc1F,2.9µM*,6.5µM*,?,3.7µM*
CCCCCCCCNc1ncnc2ccccc12,0.65µM*,?,0.18µM*,?
CN(C)c1ccc(CN2CCC(C(=O)NC(c3ccc(F)cc3)c3ccc4ccccc4n3)CC2)cc1 (configuration not stated),?,15µM*,i,?
Cc1ccc(CNC(=O)c2ccc(N3CCCC3=O)cc2)cc1,i,23%,i,10%
Cc1ccc(C#N)c(SCc2nnc(-c3ccc(Cl)cc3)o2)n1,i,16%,12µM*,14%
NC(=O)COC(=O)c1ccccc1OCC(=O)Nc1ccc(Br)cc1,i,.,i,.
Nc1nc(Cl)cc(Sc2ccc3ccccc3c2)n1,?,?,?,16µM*
CCS(=O)(=O)c1ncc(Cl)c(C(=O)Nc2ccc(S(=O)(=O)N3CCCC(C)C3)cc2)n1 (configuration not stated),3.7µM*,2.6µM*,5.8µM*,4.6µM*
CC(C)(C)c1cc(C(=O)NNc2ccc(OC(F)(F)F)cc2)n(Cc2ccccc2)n1,i,?,?,7.3µM*
CCOCC(=O)Nc1c(C(=O)Nc2ccccc2OC)oc2ccccc12,i,2%,1.8µM*,-1%
CCc1ccc(C(=O)c2oc3nc(C)cc(C)c3c2N)cc1,i,1%,2.6µM*,?
Cc1nc(NC(=O)c2ccccc2)sc1-c1csc(N)n1,3.7µM*,-19%,?,?
CCCCN1C(=O)C(O)=C(C(C)=O)C1c1ccccc1 (configuration not stated),i,-1%,i,11%
O=C(Nc1ccc(Cl)cc1)C1CCN(C(=O)NC2CCCCC2)CC1,i,-3%,i,-6%
Cc1ccc(C)c(N2CCN(C(=O)CCn3c(=O)[nH]c4ccccc4c3=O)CC2)c1,i,.,i,.
O=C1CC(N2CCN(c3nc4ccccc4s3)CC2)C(=O)N1c1cccc(F)c1 (configuration not stated),18µM*,11%,i,-2%
CC(C(=O)NCC1CCCO1)N(C(=O)c1snc(C(N)=O)c1N)c1cccc(F)c1 (configuration not stated),i,-4%,12µM*,0%
CCOC(=O)[C@]12CCCC=C1N(Cc1ccc3c(c1)OCO3)C(=O)[C@H](CC(=O)NCc1cccc3ccccc13)C2,i,?,?,-28%
COc1ccc2c(c1)cc1c(=O)n(CC(=O)NCCCc3ccccc3)nc(C)n12,i,.,i,.
Cc1ccc([N+](=O)[O-])cc1NC(=S)NC(=O)C(C)(C)C,i,?,i,10%
COc1ccc(NC(=O)C2(C)CCN2Cc2cccc(OC)c2OC)cc1OC (configuration not stated),?,5%,8.2µM*,-1%
COc1cccc(CNc2ncnc3onc(-c4ccc(F)cc4)c23)c1,i,.,i,.
SMILES,KB-3-1 cytotox,HT1080-NT tox,KB-V1 cytotox,HT1080 IDH1KD tx
CCOc1ccccc1-n1c(SCC(=O)Nc2ccc(CC)cc2)nc2n[nH]c(C)c2c1=N,18µM*,-9%,?,?
CCCNCC1C(Oc2ccc(Cl)cc2)C(=O)N1c1ccccc1C (configuration not stated),i,-23%,i,-15%
Cc1ccn2c(NCc3ccco3)c(-c3ccccc3)nc2c1,.,1%,.,5%
COc1ccc(S(=O)(=O)N(CC(=O)N2CCC(C)CC2)c2ccc(C)cc2)cc1,i,.,i,.
COc1cc(/C=C/CN2CCC(C(=O)NC(c3ccc(F)cc3)c3ccc4ccccc4n3)CC2)ccc1OC(C)=O (configuration not stated),?,16µM*,i,?
Cc1ccc2[nH]c(=O)c(CN(c3cccc(C)c3C)S(=O)(=O)c3ccccc3)cc2c1,6.5µM*,22%,?,?
O=C(CCn1c(=O)[nH]c2ccsc2c1=O)N(CCc1ccccc1)Cc1ccccc1,?,-21%,21µM*,-3%
NC(Cc1ccccc1)c1csc(Nc2ccc(C(=O)NCCCO)cn2)n1 (configuration not stated),i,-5%,i,15%
Cc1cc(N2CCN(Cc3cn(C)nc3-c3ccccc3F)CC2)cc(C)n1,6.5µM*,?,i,?
Cc1ccc(-c2csc(N3CCN(CCCn4c(C(F)(F)F)nc5ccccc54)CC3)n2)cc1,?,?,i,-8%
NC(CCc1ccccc1)c1csc(NC(=O)Nc2cccc(Cl)c2)n1 (configuration not stated),i,?,i,?
NC(=O)c1ccc(NC(=O)CSC2=Nc3ccccc3C3CC=NN23)cc1 (configuration not stated),i,-26%,i,?
Cc1cc(CN(C)C(=O)CC2C(=O)NCCN2Cc2ccc(-c3ccccc3)cc2)on1 (configuration not stated),i,-16%,i,-2%
CCOC(=O)c1c(NC(=O)CN(CC)CC)sc2c1CCN(C(=O)OCC)C2,i,?,?,?
Oc1ccc(C[C@H]2CN([C@@H](Cc3ccccc3)CN3CCCC3CN3C(=S)NC[C@@H]3Cc3ccccc3)C(=S)N2CC2CCCCC2)cc1 (some centres not stated),?,-20%,i,-15%
COc1cc(N(C)C)c(OC)cc1C=C1C=CC=C1,i,.,i,.

# Bioassay records as filed in PubChem BioAssay.
